Measurements as given in the supplement of paper PMC12297408.
Unmarked numbers belong to inactive results.

Tested on: Plasmodium falciparum NF54/iGP1_RE9H ulg8 stage V gametocytes
Experiment: gametocyte viability (luciferase signal relative to DMSO control) (% of DMSO control); higher = less gametocytocidal activity, active = 50 or less
Conditions: exposure time: 72 h
Method in brief: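 Compounds from 10 mM DMSO stocks were spotted at nanolitre scale into 96-well plates, and day-12 stage V NF54/iGP1_RE9Hulg8 gametocytes (~2.5% gametocytemia, 3% hematocrit; medium with 0.5% Albumax II) were added to reach 10 µM or 1 µM, one well per concentration. The plates were kept at 37 °C for 72 h. Luminescence was then read on an IVIS Lumina II after mixing 90 µl of culture with 10 µl D-luciferin (30 mg/ml). Viability values are relative to the plate's mean DMSO vehicle signal.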

| SMILES | gametocyte viability (concentration: 1 µM) | gametocyte viability (concentration: 10 µM) |
| --- | --- | --- |
| N#CC(=C(/N)Sc1ccccc1N)/C(C#N)=C(\N)Sc1ccccc1N | 94.3 | 95.9 |
| CNC(=O)c1c(F)cccc1Nc1nc(Nc2cc3c(cc2OC)CCN3C(=O)CN(C)C)nc2[nH]ccc12 | 103 | 113 |
| C=CC(=O)N1CCC[C@@H](n2nc(-c3ccc(Oc4ccccc4)cc3)c3c(N)ncnc32)C1 | 106 | 104 |
| O=C(c1ccc(/C=C/c2n[nH]c3ccccc23)cc1)N1CCNCC1 | 104 | 93.7 |
| Cc1cc(Nc2cc(N3CCN(C)CC3)nc(/C=C/c3ccccc3)n2)n[nH]1 | 90.7 | 71.4 |
| COc1cccc2cc(-c3nc([C@H]4CC[C@H](C(=O)O)CC4)n4ncnc(N)c34)[nH]c12 | 108 | 109 |
| CN(C)Cc1cccc(N=C(c2ccccc2)c2c(O)[nH]c3cc(C(N)=O)ccc23)c1 | 109 | 122 |
| CO[C@H]1C[C@@H]2CC[C@@H](C)[C@@](O)(O2)C(=O)C(=O)N2CCCC[C@H]2C(=O)O[C@H]([C@H](C)C[C@@H]2CC[C@@H](OCCO)[C@H](OC)C2)CC(=O)[C@H](C)/C=C(\C)[C@@H](O)[C@@H](OC)C(=O)[C@H](C)C[C@H](C)/C=C/C=C/C=C/1C [Everolimus (RAD001)] | 91 | 94.2 |
| O=c1cc(N2CCOCC2)oc2c(-c3cccc4c3sc3ccccc34)cccc12 | 106 | 105 |
